Growth inhibition, inhibition and outcome data for 21 compounds are collected here from PubChem BioAssay.

A short description of assay [1]: antimalarial activity against Dd2 strain (AID 2302;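 active = growth inhibition above 50% at the single 2 µM test dose, taken to imply half-maximal potency below 2 µM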;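 note: 0% = DMSO untreated growth and 100% = chloroquine plus artemisinin killed control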). The settings on record: P. falciparum Dd2 in RBCs, LDH growth readout, 72 h; at 2 µM; stronger effect = higher value.
A short description of assay [2]: HepG2 cytotoxicity, primary screen, cytotoxicity control for P. falciparum antimalarial project, cell-based, ATP luminescence (AID 2303;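 active = inhibition above 50%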;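 note: 0% = DMSO wells and 100% = digitonin-killed cells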). Particulars: HepG2 viability, 24-48 h, at 10 µM, stronger effect = higher value.
The target of assay [3] is L-lactate dehydrogenase (Plasmodium falciparum (isolate CDC / Honduras)) (UniProt Q27743). Put plainly: PfLDH activity inhibition – cell lysate, 3D7 strain, counter-screen for P. falciparum growth inhibition project (AID 2304).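 Note: 0% = vehicle and 100% = reference inhibitor.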 The settings on record: P. falciparum 3D7 crude extract, LDH APAD/NBT absorbance; at 2 µM; stronger effect = higher value.
L-lactate dehydrogenase (Plasmodium falciparum (isolate CDC / Honduras)), sequence (Q27743 whole entry, looked up): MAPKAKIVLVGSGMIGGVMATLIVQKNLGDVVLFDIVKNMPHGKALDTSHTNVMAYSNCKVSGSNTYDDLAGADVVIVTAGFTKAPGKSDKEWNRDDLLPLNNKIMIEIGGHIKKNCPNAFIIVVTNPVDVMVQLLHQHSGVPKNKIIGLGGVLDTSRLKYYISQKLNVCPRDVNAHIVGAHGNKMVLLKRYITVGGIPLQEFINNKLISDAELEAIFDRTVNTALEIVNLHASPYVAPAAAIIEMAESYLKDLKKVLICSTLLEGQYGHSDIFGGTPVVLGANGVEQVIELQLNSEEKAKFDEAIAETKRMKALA
A short description of assay [4]: inhibition of 3D7 malaria parasite growth – strain 3D7 (AID 2306).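 Note: 0% = DMSO wells and 100% = chloroquine plus artemisinin control wells.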 Particulars: P. falciparum 3D7 erythrocytic growth, LDH absorbance, 72 h; at 2 µM; stronger effect = higher value.
The target of assay [5] is Calcium-dependent protein kinase 1 (Plasmodium falciparum (isolate 3D7)) (UniProt P62344). Description: PfCDPK1 kinase inhibitors, biochemical, TCAMS library (AID 1159585; cut-off not given, nearly all actives have IC50 up to about 0.98 µM;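 note: inhibitors leave more ATP so luminescence rises with inhibition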). Particulars: recombinant PfCDPK1, Kinase-Glo ATP depletion luminescence.
Calcium-dependent protein kinase 1 (Plasmodium falciparum (isolate 3D7)), sequence (P62344 whole entry, looked up): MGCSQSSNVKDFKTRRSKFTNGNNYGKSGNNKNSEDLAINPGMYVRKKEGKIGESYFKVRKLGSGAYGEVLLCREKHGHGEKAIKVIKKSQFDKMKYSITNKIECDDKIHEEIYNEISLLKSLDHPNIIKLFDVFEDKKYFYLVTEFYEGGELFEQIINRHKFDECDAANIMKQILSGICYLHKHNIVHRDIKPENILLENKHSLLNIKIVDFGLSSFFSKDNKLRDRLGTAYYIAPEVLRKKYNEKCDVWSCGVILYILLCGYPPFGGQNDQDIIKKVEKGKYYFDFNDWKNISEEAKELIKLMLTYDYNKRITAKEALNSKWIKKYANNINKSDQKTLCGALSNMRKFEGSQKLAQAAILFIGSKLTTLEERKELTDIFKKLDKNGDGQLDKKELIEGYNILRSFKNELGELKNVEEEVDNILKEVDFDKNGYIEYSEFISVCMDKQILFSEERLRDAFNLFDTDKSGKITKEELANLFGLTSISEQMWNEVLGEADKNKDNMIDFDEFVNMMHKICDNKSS
The target of assay [6] is Plasmodium falciparum protein kinase 6 (PK6, PF3D7_1337100) (UniProt Q8IDW1). Description: PfPK6 kinase inhibitors, biochemical, TCAMS library (AID 1159586). The settings on record: recombinant PfPK6, Kinase-Glo ATP depletion luminescence.
Plasmodium falciparum protein kinase 6 (PK6, PF3D7_1337100), sequence (Q8IDW1 1-305): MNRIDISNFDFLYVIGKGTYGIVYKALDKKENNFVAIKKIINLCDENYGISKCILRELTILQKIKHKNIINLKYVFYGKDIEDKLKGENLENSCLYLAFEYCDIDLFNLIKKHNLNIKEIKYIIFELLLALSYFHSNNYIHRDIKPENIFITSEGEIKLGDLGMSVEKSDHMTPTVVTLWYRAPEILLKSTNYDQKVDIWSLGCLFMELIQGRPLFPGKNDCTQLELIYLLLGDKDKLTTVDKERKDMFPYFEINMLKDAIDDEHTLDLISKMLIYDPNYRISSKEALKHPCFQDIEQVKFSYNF
Assay [7] has as its target Protein kinase 7 (PK7), Plasmodium falciparum 3D7 (PF3D7_0213400) (UniProt Q7YTF7). Put plainly: inhibition of Plasmodium PK7 catalytic activity – biochemical, TCAMS antimalarial set, Kinase-Glo luminescence (AID 1159587). The settings on record: recombinant PfPK7, Kinase-Glo ATP depletion luminescence.
Assay [8] has as its target Calcium-dependent protein kinase 4 (Plasmodium falciparum (isolate 3D7)) (UniProt Q8IBS5). Description: PfCDPK4 kinase inhibitors, biochemical, TCAMS library (AID 1159588; cut-off not given, nearly all actives have IC50 up to about 0.91 µM). Particulars: recombinant PfCDPK4, Kinase-Glo ATP depletion luminescence.

A number with no mark means an inactive call. For part of these data: Entries with a potency or affinity are not part of this list. Active and inactive are the calls of the source. Unless noted, the rule behind the calls is not given here.

Calcium-dependent protein kinase 4 (Plasmodium falciparum (isolate 3D7)), sequence (Q8IBS5 whole entry, looked up): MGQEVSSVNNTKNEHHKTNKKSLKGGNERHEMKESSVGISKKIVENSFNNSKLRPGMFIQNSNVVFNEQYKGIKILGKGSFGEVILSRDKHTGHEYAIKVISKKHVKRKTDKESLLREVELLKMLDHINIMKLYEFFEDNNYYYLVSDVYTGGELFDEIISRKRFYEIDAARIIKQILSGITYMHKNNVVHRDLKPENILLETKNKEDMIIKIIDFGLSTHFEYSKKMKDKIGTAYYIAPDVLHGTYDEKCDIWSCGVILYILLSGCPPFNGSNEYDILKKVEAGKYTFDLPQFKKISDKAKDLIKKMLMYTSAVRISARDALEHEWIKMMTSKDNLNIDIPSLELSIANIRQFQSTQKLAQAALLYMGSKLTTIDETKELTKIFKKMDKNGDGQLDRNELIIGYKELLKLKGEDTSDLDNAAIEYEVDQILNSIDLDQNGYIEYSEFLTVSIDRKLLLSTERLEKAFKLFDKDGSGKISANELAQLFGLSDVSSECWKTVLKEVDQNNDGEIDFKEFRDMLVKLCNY
Protein kinase 7 (PK7), Plasmodium falciparum 3D7 (PF3D7_0213400), sequence (Q7YTF7 1-343): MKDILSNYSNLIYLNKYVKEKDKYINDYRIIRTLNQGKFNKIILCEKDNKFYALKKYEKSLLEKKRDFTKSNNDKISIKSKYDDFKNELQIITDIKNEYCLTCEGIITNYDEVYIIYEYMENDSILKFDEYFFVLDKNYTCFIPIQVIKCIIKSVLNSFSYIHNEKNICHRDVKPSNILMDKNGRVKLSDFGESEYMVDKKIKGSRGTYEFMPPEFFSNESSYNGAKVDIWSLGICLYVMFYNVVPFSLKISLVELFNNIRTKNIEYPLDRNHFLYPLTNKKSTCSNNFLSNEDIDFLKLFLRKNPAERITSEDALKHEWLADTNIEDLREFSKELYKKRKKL

With `O=C(C=Cc1ccccc1)Nc1ccc(C#CC=Cc2ccc(NC(=O)C=Cc3ccccc3)cc2)cc1`, the figures for the growth inhibition in assay [1] and in assay [4] were 3% and 100% (active), respectively. Moreover, the figures for the inhibition in assay [2] and in assay [3] were 26% and 1%, respectively. In addition, the outcome in assay [5], in assay [6], in assay [7] and in assay [8] was inactive.

Turning to `O=c1cc(NCCCNCc2[nH]c3cc(Cl)cc(Cl)c3c2Cn2cccn2)[nH]c2ccccc12`, the growth inhibition was 2% in assay [1] and 86% (active) in assay [4]. Besides, the values for the inhibition in assay [2] and in assay [3] were 5% and 1%, respectively. In addition, the result in assay [5], in assay [6], in assay [7] and in assay [8] was inactive.

Turning to `O=S(=O)(c1ccc(Oc2ccccc2)cc1)N(CCC(O)(C(F)(F)F)C(F)(F)F)Cc1cccc(O)c1`, the figures for the growth inhibition in assay [1] and in assay [4] were 99% (active) and 102% (active), respectively. Further, the inhibition in assay [2] is -13%; in assay [3], 5%. The outcome in assay [5], in assay [6], in assay [7] and in assay [8] was inactive.

As to `COc1c(C2CCN(CCCCNC(=O)c3cc(-c4ccc(Cl)cc4)[nH]c3C)CC2)ccc2c1CCCC2`, the figures for the growth inhibition in assay [1] and in assay [4] were 91% (active) and 100% (active), respectively. Also, the inhibition was 53% (active) in assay [2] and -6% in assay [3]. Also, the result in assay [5], in assay [6], in assay [7] and in assay [8] was inactive.

As for `CCCCCc1cc(OCCN(C)C)cc2c1C(=O)CC(C)(C)O2`, the growth inhibition was -2% in assay [1] and 98% (active) in assay [4]. Moreover, the inhibition in assay [2] is 5%; in assay [3], 6%. The result in assay [5], in assay [6], in assay [7] and in assay [8] was inactive.

Consider `COc1ccc(/C=C/c2ccc(-c3c(C)[nH]c(C)c(Cl)c3=O)cc2)cc1OC`, for which the growth inhibition in assay [1] was 96% (active); in assay [4], 97% (active). The inhibition in assay [2] is 12%; in assay [3] it was -8%. Moreover, the outcome in assay [5], in assay [6], in assay [7] and in assay [8] was inactive.

In the case of `COc1ccc(CN2CCN(C(=O)c3cccs3)CC2)c(O)c1`, the growth inhibition was 2% in assay [1] and 97% (active) in assay [4]. For the same compound, the inhibition in assay [2] is 7%; in assay [3] it was 2%. The outcome in assay [5], in assay [6], in assay [7] and in assay [8] was inactive.

`O=C1c2ccccc2C(=O)N1c1ccc(S(=O)(=O)N2CCOCC2)cc1`: the values for the growth inhibition in assay [1] and in assay [4] were -1% and 94% (active), respectively. The results for the inhibition in assay [2] and in assay [3] were -1% and 3%, respectively. Moreover, the outcome in assay [5], in assay [6], in assay [7] and in assay [8] was inactive.

Take `COc1ccc2ncc(F)c(CCN3CCC4(CC3)COC(c3cc5c(cn3)OCCO5)=N4)c2n1`: the growth inhibition in assay [1] was 83% (active); in assay [4], 89% (active). For the same compound, the inhibition is 79% (active) in assay [2] and 5% in assay [3]. Further, the result in assay [5], in assay [6], in assay [7] and in assay [8] was inactive.

Consider `O=C(/C=C/c1ccc(Cl)c(Cl)c1)NCCCCCN1CCCN(C(=S)Nc2ccc(Cl)cc2)CC1`, for which the growth inhibition in assay [1] is 10%; in assay [4], 86% (active). For the same compound, the inhibition is 7% in assay [2] and -3% in assay [3]. Further, the outcome in assay [5], in assay [6], in assay [7] and in assay [8] was inactive.

As for `CC(C)(C)OC(=O)C1CCCN(Cc2ccc(-c3cccc(-c4nc5ccccc5[nH]4)c3)cc2)C1` (stereo not drawn), the growth inhibition in assay [1] is 27%; in assay [4], 93% (active). Further, the figures for the inhibition in assay [2] and in assay [3] were 37% and 4%, respectively. Also, the result in assay [5], in assay [6], in assay [7] and in assay [8] was inactive.

Regarding `CC(=O)c1cccc2c(NC(=O)Nc3ccc4nccc(N5CCN(C)CC5)c4c3)cccc12`, the growth inhibition in assay [1] was 94% (active); in assay [4] it was 99% (active). For the same compound, the inhibition in assay [2] was 13%; in assay [3], -3%. Further, the result in assay [5], in assay [6], in assay [7] and in assay [8] was inactive.

As to `OC(CNCCc1ccccc1)Cn1c2ccc(Cl)cc2c2cc(Cl)ccc21` (stereo not drawn), the growth inhibition in assay [1] is 96% (active); in assay [4], 98% (active). Moreover, the inhibition is 53% (active) in assay [2] and 8% in assay [3]. Also, the outcome in assay [5], in assay [6], in assay [7] and in assay [8] was inactive.

Take `O=C(Nc1cccc(-c2nn3ccccc3c2-c2ccnc(Nc3ccccc3)n2)c1)c1cc(F)ccc1F`: the growth inhibition in assay [1] was 75% (active); in assay [4] it was 98% (active). The inhibition in assay [2] is 8%; in assay [3], 0%. In addition, the outcome in assay [5], in assay [6], in assay [7] and in assay [8] was inactive.

Consider `Cc1[nH]nc2cc(Nc3ccnc(Nc4ccc(CN5CCOCC5)cc4)n3)ccc12`, for which the growth inhibition is 5% in assay [1] and 97% (active) in assay [4]. In addition, the inhibition in assay [2] is 22%; in assay [3] it was -4%. In addition, the result in assay [5], in assay [6], in assay [7] and in assay [8] was inactive.

In the case of `COc1cc(C2CCCCC2)c(OC)cc1CC1c2cc(O)c(Cl)cc2CCN1C` (stereo not drawn), the growth inhibition in assay [1] and in assay [4] was 100% (active) each time. In addition, the inhibition in assay [2] is 12%; in assay [3], 4%. Also, the result in assay [5], in assay [6], in assay [7] and in assay [8] was inactive.

For `COc1cc2ncnc(Nc3ccc(OCc4ccccc4Br)c(Cl)c3)c2cc1OC`, the growth inhibition was 6% in assay [1] and 96% (active) in assay [4]. For the same compound, the inhibition was 25% in assay [2] and -4% in assay [3]. Also, the outcome in assay [5], in assay [6], in assay [7] and in assay [8] was inactive.

For the compound `O=C(Nc1cccc(-c2cccc(-c3nc4ccc(F)cc4[nH]3)c2)c1)c1ccoc1`, the values for the growth inhibition in assay [1] and in assay [4] were 35% and 98% (active), respectively. The inhibition in assay [2] is 36%; in assay [3] it was 5%. Also, the result in assay [5], in assay [6], in assay [7] and in assay [8] was inactive.

For the compound `CC1(C)N=C(N)N=C(N)N1OCCc1ccccc1`, the growth inhibition in assay [1] was 95% (active); in assay [4], 96% (active). Further, the inhibition is 70% (active) in assay [2] and 2% in assay [3]. The result in assay [5], in assay [6], in assay [7] and in assay [8] was inactive.

In the case of `C[C@@H](C(=O)N1CCOCC1)N1CC[C@H](NS(=O)(=O)c2ccc3ccnc(N)c3c2)C1=O`, the results for the growth inhibition in assay [1] and in assay [4] were 61% (active) and 84% (active), respectively. In addition, the inhibition in assay [2] was -6%; in assay [3], -4%. Besides, the result in assay [5], in assay [6], in assay [7] and in assay [8] was inactive.

As to `COc1cccc(C(=O)[C@H]2C[C@@H]2CN(C)CCC(O)c2ccc(Cl)c(Cl)c2)c1` (stereo partly drawn), the values for the growth inhibition in assay [1] and in assay [4] were 95% (active) and 99% (active), respectively. The inhibition was 17% in assay [2] and -2% in assay [3]. In addition, the outcome in assay [5], in assay [6], in assay [7] and in assay [8] was inactive.
